In PubChem BioAssay (NCI):
About 83,000 compounds went through this panel and 20% of them were active in at least one assay; those are over-represented in the sample as a whole.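 96-well plates, one dose, 48 hours. Percent growth reported; active if below 10.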 Active and inactive are the calls of the source.

What was measured:
Assay in all cases: NCI-60 one-dose screen, 48 h (100 = growth as untreated, 0 = no growth, -100 = all killed)
[1] = test system: HCT-15 colon; conditions: 10 µM unless noted
[2] = test system: HT29 colon; conditions: 10 µM unless noted
[3] = test system: SNB-19 CNS; conditions: 10 µM unless noted
[4] = test system: U251 CNS; conditions: 10 µM unless noted
[5] = test system: PC-3 prostate; conditions: 10 µM unless noted
[6] = test system: SK-MEL-5 melanoma; conditions: 10 µM unless noted
[7] = test system: UACC-62 melanoma; conditions: 10 µM unless noted
[8] = test system: LOX IMVI melanoma; conditions: 10 µM unless noted
[9] = test system: SK-MEL-28 melanoma; conditions: 10 µM unless noted
[10] = test system: SK-MEL-2 melanoma; conditions: 10 µM unless noted
[11] = test system: EKVX NSCLC; conditions: 10 µM unless noted
[12] = test system: SN12C renal; conditions: 10 µM unless noted
[13] = test system: UO-31 renal; conditions: 10 µM unless noted
[14] = test system: TK-10 renal; conditions: 10 µM unless noted
[15] = test system: ACHN renal; conditions: 10 µM unless noted
[16] = test system: CAKI-1 renal; conditions: 10 µM unless noted
[17] = test system: A498 renal; conditions: 10 µM unless noted
[18] = test system: SNB-75 CNS; conditions: 10 µM
[19] = test system: CCRF-CEM leukemia; conditions: 10 µM unless noted
[20] = test system: MOLT-4 leukemia; conditions: 10 µM unless noted

Measured: growth

CCCCN(CCCC)c1ccc(C(=N)c2ccc(N(CCCC)CCCC)cc2)cc1
active: [1] -91.9% | [2] -81.1% | [3] -82.8% | [4] -92.9% | [5] -94.4% | [6] -97% | [7] -81.6% | [8] -97.2% | [9] 9.39% | [10] -79.1% | [11] -13.9% | [12] -94.1% | [13] -71.1% | [14] -83.9% | [15] -100% | [16] -37.6% | [17] -25.7%

COC1=C(OC)C(=O)C(CCCCCCCCCC[P+](c2ccccc2)(c2ccccc2)c2ccccc2)=C(C)C1=O
active: [1] -3.39% | [2] -10.6% | [18] -44.5% | [3] -53.1% | [4] -27.2% | [5] -12.7% | [6] -100% | [7] -93% | [8] -89.6% | [9] -86.1% | [10] -42.7% | [11] -6.16% | [12] -74.8% | [13] -18.2% | [14] -56.7% | [15] -25.9% | [16] -40.6% | [17] -44.1% | [19] -6.4% | [20] -33.8%

CC(C)(C)n1cc(-c2ccnc(NCCCNS(=O)(=O)c3ccccc3)c2)c(-c2cccc(O)c2)n1
inactive: [3] 76% | [4] 48.5% | [5] 30.3% | [6] 16.1% | [7] 59.8% | [9] 44.1% | [10] 60.1% | [11] 57.3% | [12] 52.8% | [13] 55.7% | [14] 89.7% | [15] 45.6% | [16] 52.9% | [17] 40.2% | [19] 35.1% | [20] 32.1%
active: [1] -4.07% | [2] 8.45% | [8] -43.3%

O=C(CSc1nc2ccccc2[nH]1)c1ccc(N2CCOCC2)cc1
inactive: [1] 99.4% | [2] 113% | [3] 98.7% | [4] 103% | [5] 100% | [6] 105% | [7] 97.1% | [8] 94.8% | [9] 114% | [10] 113% | [11] 80.4% | [12] 105% | [13] 85.5% | [14] 118% | [15] 105% | [16] 99% | [17] 85.8% | [19] 103% | [20] 135%

CCCCCCCCCCCCNC(=O)[C@H]1CSC(c2cc3ccccc3s2)N1 (stereo partly specified)
inactive: [3] 51.2% | [6] 57.9% | [15] 17.5% | [16] 74.7% | [17] 98.9%
active: [1] -34.1% | [2] -8.26% | [4] -78.9% | [5] -17.4% | [7] -76.2% | [8] -85.7% | [9] -89% | [10] -45.7% | [11] -59.6% | [12] -16.1% | [13] -82.6% | [14] -78.7% | [19] -45.5% | [20] -63.3%

O=c1[nH]c(NCc2ccccc2)nc2nc(Nc3ccc(NC(=S)Nc4ccccc4)cc3)nc(-c3ccc(O)cc3O)c12
inactive: [1] 105% | [2] 125% | [18] 91.7% | [3] 91.9% | [4] 87.8% | [5] 109% | [6] 113% | [7] 83% | [8] 101% | [9] 91.5% | [10] 97.5% | [11] 63.2% | [12] 97.4% | [13] 78.5% | [14] 134% | [15] 103% | [16] 77.3% | [17] 101% | [19] 86.4% | [20] 77.4%

Clc1ccc(-c2nc3ccccc3s2)cc1Cl
inactive: [1] 96.6% | [2] 97.2% | [3] 93.6% | [4] 86.9% | [5] 89% | [6] 89.8% | [7] 88.2% | [8] 88.4% | [9] 106% | [10] 94.8% | [11] 85.3% | [12] 92.3% | [13] 72.3% | [14] 81.5% | [15] 93.3% | [16] 83.9% | [17] 77%

COc1cc2c(cc1OCCCCCn1c3ccccc3c3ccccc31)N=C[C@@H]1CCCN1C2=O
inactive: [11] 46.6% | [16] 38.3%
active: [1] -74.3% | [2] -45.8% | [18] -11.3% | [3] -49.9% | [4] -58% | [5] -41.8% | [6] -100% | [7] -90.3% | [8] -64.8% | [9] -78.8% | [10] -65.7% | [12] -54.8% | [13] -75.8% | [14] -37.8% | [15] -63% | [17] -51.8% | [19] -0.543% | [20] -39.9%

C=COC(=O)CCCCCCCCC
inactive: [1] 113% | [2] 100% | [3] 97.6% | [4] 105% | [5] 102% | [6] 107% | [7] 99.2% | [8] 98.5% | [9] 106% | [10] 108% | [11] 94.1% | [12] 106% | [13] 85.7% | [14] 109% | [15] 104% | [16] 92.8% | [17] 96.4%

C/C(=N/NC(=S)Nc1ccccc1)c1nc2ccc(Cl)cc2[nH]1
active: [1] 0.555% | [2] -88.5% | [18] -75.5% | [3] -33.7% | [4] -44.2% | [5] -47.7% | [6] -97.3% | [7] -72.6% | [8] -75.8% | [9] -96.6% | [10] -93.6% | [11] -23.6% | [12] -37.4% | [13] -35.5% | [14] -39.1% | [15] 7.65% | [16] 9.36% | [17] -81.4% | [19] 1.46% | [20] -16.7%

COc1ccc(NC(=O)c2c(Nc3ccc(OC)cc3OC)n[nH]c2N)c(OC)c1
inactive: [1] 104% | [2] 102% | [3] 90.3% | [4] 96.4% | [5] 90.6% | [6] 79.9% | [7] 68% | [8] 101% | [9] 96.6% | [10] 102% | [11] 89.1% | [12] 90% | [13] 69.7% | [14] 117% | [15] 95% | [16] 94.9% | [17] 114% | [19] 110% | [20] 78.8%

Cc1ccc(CSC(=N)N)cc1C
inactive: [1] 116% | [2] 104% | [3] 98.7% | [4] 111% | [5] 87.7% | [6] 105% | [7] 97.8% | [8] 91.9% | [9] 111% | [10] 125% | [11] 100% | [12] 104% | [13] 87.7% | [14] 102% | [15] 107% | [16] 93.4% | [17] 103%

O=C(Nc1ccc(Cl)c(Cl)c1)NS(=O)(=O)c1cnccc1Oc1ccc(F)cc1
inactive: [1] 73.9% | [2] 75.1% | [18] 79% | [3] 57% | [4] 56.8% | [5] 22.2% | [6] 108% | [7] 59.2% | [9] 94.5% | [10] 64.3% | [11] 15.1% | [12] 76.3% | [13] 67.4% | [14] 42.3% | [15] 43.5% | [17] 33.7% | [20] 52.3%
active: [16] 5.6% | [19] 2.81%

FC(F)(F)c1cccc(-c2cn3c(ccc4ccccc43)n2)c1
inactive: [1] 90.9% | [2] 102% | [3] 100% | [4] 86.9% | [5] 83% | [6] 92.4% | [7] 79.9% | [8] 90.1% | [9] 115% | [10] 102% | [11] 85.4% | [12] 97% | [13] 68.1% | [14] 122% | [15] 90.3% | [16] 71.4% | [17] 94.9% | [19] 105% | [20] 104%

c1coc(CNc2ccnc(Nc3ccc(OCCN4CCCCC4)cc3)n2)c1
inactive: [1] 89.6% | [2] 57.6% | [3] 97.3% | [4] 85.8% | [5] 82.9% | [6] 80.3% | [7] 93.6% | [8] 82.6% | [9] 107% | [10] 104% | [11] 95.1% | [12] 78% | [13] 71.2% | [14] 107% | [15] 100% | [16] 92.3% | [17] 59.8% | [19] 81.4% | [20] 81.1%

CN(C)CC(C(=O)c1ccccc1)c1ccccc1 (stereo unspecified)
active: [1] -37.7% | [2] -17.4% | [8] 3.08% | [14] -20% | [15] -41.5% | [16] -2.87%
inactive: [3] 84.4% | [4] 59.8% | [5] 38.3% | [6] 64.2% | [7] 34.8% | [9] 61% | [10] 34.7% | [11] 89.6% | [12] 31.2% | [13] 41.3% | [17] 99.7%

COc1cc2c(cc1OCCCN1CCN(CCCn3c4ccccc4c4ccccc43)CC1)N=C[C@@H]1CCCN1C2=O
active: [1] -44.6% | [2] -17.2% | [18] -98.9% | [4] -99.1% | [5] -64.7% | [6] -100% | [7] -87.3% | [8] -91.2% | [9] -98.3% | [10] -78.1% | [11] -86.8% | [12] -47.9% | [14] -79.6% | [15] -100% | [16] -75% | [17] -96.9% | [19] -11.4% | [20] -39.6%
